# Data published in PubChem BioAssay (NCI).
# The panel holds about 79,000 compounds, 15% with a hit somewhere; the sample as a whole holds those more often. A number with no mark means an inactive call. Active and inactive are the calls of the source. Rule as the data show it: active = growth inhibition above about 70%; inactive = the rest.
# Key:
# [1] = NCI Yeast Anticancer Drug Screen. Data for the rad52 strain (AID 147);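 also: 0% = growth of vehicle-treated control cultures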; conditions: S. cerevisiae rad52 mutant growth inhibition, active compounds read high
# Procedure, shortened: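 Screen used a yeast mutant impaired in DNA repair. After compound exposure, growth was measured. Values reflect inhibition compared with vehicle-treated cells.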
# [2] = NCI Yeast Anticancer Drug Screen. Data for the wt1 strain (AID 149);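 also: 0% = growth of vehicle-treated wt1 cultures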; conditions: S. cerevisiae wt1 strain (SPY 50644) growth inhibition, active compounds read high
# Procedure, shortened: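 Yeast wt1 strain exposed to compounds; growth inhibition measured relative to vehicle-treated controls.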
# [3] = NCI Yeast Anticancer Drug Screen. Data for the rad50EPP+ strain (AID 151);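 also: 0% = growth of vehicle-treated control cultures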; conditions: S. cerevisiae rad50 mutant strain, active compounds read high
# Procedure, shortened: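 Exposing the rad50EPP+ strain to each compound, growth was compared with vehicle-only cultures to give inhibition.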
# [4] = NCI Yeast Anticancer Drug Screen. Data for the mgt1 strain (AID 153); conditions: S. cerevisiae mgt1 mutant growth inhibition, active compounds read high
# Procedure, shortened: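 Genetically defined yeast (mgt1) treated with compound; inhibition of growth expressed against vehicle-treated controls.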
# [5] = NCI Yeast Anticancer Drug Screen. Data for the rad50 strain (AID 155);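 also: 0% = growth of vehicle-only cultures of the same strain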; conditions: S. cerevisiae rad50 strain growth inhibition, active compounds read high
# Procedure, shortened: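 Yeast carrying a defined DNA repair defect were exposed to test compounds, and growth was compared with vehicle-treated controls to give percent inhibition.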
# [6] = NCI Yeast Anticancer Drug Screen. Data for the mec2-1 strain (AID 157); conditions: S. cerevisiae mec2-1 strain, active compounds read high
# Procedure, shortened: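 Readout is yeast growth inhibition, normalised to vehicle-treated controls, in the mec2-1 strain exposed to compound.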
# [7] = NCI Yeast Anticancer Drug Screen. Data for the rad14 strain (AID 159);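 also: 0% = growth of vehicle-treated control cultures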; conditions: S. cerevisiae rad14 strain growth inhibition, active compounds read high
# Procedure, shortened: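 Yeast cells carrying a defined DNA-repair defect were exposed to compounds, and growth inhibition was calculated relative to vehicle-treated control cultures.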
# [8] = NCI Yeast Anticancer Drug Screen. Data for the sgs1 mgt1 strain (AID 161);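 also: 0% = growth of cultures given vehicle only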; conditions: S. cerevisiae sgs1 mgt1 strain, active compounds read high
# Procedure, shortened: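 Yeast cells carrying a defined DNA-repair defect were exposed to test compounds. Growth inhibition was measured relative to vehicle-treated controls.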
# [9] = NCI Yeast Anticancer Drug Screen. Data for the CLN2oe strain (AID 163);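 also: 0% = growth of vehicle-only control cultures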; conditions: S. cerevisiae CLN2oe strain, active compounds read high
# Procedure, shortened: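 Values reflect how much compound exposure reduced yeast growth, referenced to vehicle-exposed cells. Assay organism is a strain with a defined genetic change affecting cell-cycle control.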
# [10] = NCI Yeast Anticancer Drug Screen. Data for the cln2 rad14 strain (AID 165);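 also: 0% = growth equal to vehicle treated cultures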; conditions: S. cerevisiae cln2 rad14 strain, active compounds read high
# Procedure, shortened: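 Relative to vehicle controls, growth inhibition of compound-treated cln2 rad14 yeast was recorded.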
# [11] = NCI Yeast Anticancer Drug Screen. Data for the bub3 strain (AID 167); conditions: S. cerevisiae bub3 mutant strain, active compounds read high
# Procedure, shortened: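 Compounds were applied to a genetically altered yeast strain carrying a cell-cycle control defect. Growth inhibition was scored against vehicle-treated controls.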
# [12] = NCI Yeast Anticancer Drug Screen. Data for the wt2 strain (AID 169);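 also: 0% = growth of vehicle-treated yeast cultures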; conditions: S. cerevisiae wt2 strain growth inhibition, active compounds read high
# Procedure, shortened: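 Values express reduction in yeast growth under compound treatment, referenced to vehicle-treated cells.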
# [13] = NCI Yeast Anticancer Drug Screen. Data for the mlh1 rad18 strain (AID 175); conditions: S. cerevisiae mlh1 rad18 strain growth inhibition, active compounds read high
# Procedure, shortened: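 Test agents were incubated with a yeast strain of defined genotype (DNA damage repair defect). Inhibition of growth was derived by comparison with vehicle-exposed cultures.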
# [14] = NCI Yeast Anticancer Drug Screen. Data for the rad18 strain (AID 177); conditions: S. cerevisiae rad18 mutant growth inhibition, active compounds read high
# Procedure, shortened: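 A genetically defined yeast mutant impaired in DNA damage repair was treated with test compounds, then its growth was measured against cultures receiving vehicle alone.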
# [15] = NCI Yeast Anticancer Drug Screen. Data for the mlh1 strain (AID 171);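 also: 0% = growth of vehicle-treated control cultures of the same strain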; conditions: S. cerevisiae mlh1 strain growth inhibition, active compounds read high
# Procedure, shortened: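 Steps: expose the defined-mutant yeast strain to compound; expose a parallel culture to vehicle; measure growth; express compound effect as inhibition relative to the vehicle culture.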
# [16] = at 5.0 µM (retest, dose inferred, filed as 0.5)
# [17] = at 50.0 µM (retest, dose inferred, filed as 5.0)
smiles,measurement,setting,value
O=P(CCCCP(=O)(c1ccccc1)c1ccccc1)(c1ccccc1)c1ccccc1.[Cl][Sn]([Cl])([c]1ccccc1)[c]1ccccc1,growth inhibition,[1]; at 1.2 µM,-4%
same,growth inhibition,[1]; at 3.7 µM,26%
same,growth inhibition,[1]; at 11.0 µM,74% (active)
same,growth inhibition,[1]; at 33.0 µM,96% (active)
same,growth inhibition,[1]; at 100.0 µM,97% (active)
same,growth inhibition,[2]; at 1.2 µM,-6%
same,growth inhibition,[2]; at 3.7 µM,3%
same,growth inhibition,[2]; at 11.0 µM,26%
same,growth inhibition,[2]; at 33.0 µM,93% (active)
same,growth inhibition,[2]; at 100.0 µM,96% (active)
same,growth inhibition,[3]; at 1.2 µM,8%
same,growth inhibition,[3]; at 3.7 µM,-1%
same,growth inhibition,[3]; at 11.0 µM,2%
same,growth inhibition,[3]; at 33.0 µM,14%
same,growth inhibition,[3]; at 100.0 µM,15%
same,growth inhibition,[4]; at 1.2 µM,13%
same,growth inhibition,[4]; at 3.7 µM,24%
same,growth inhibition,[4]; at 11.0 µM,74% (active)
same,growth inhibition,[4]; at 33.0 µM,96% (active)
same,growth inhibition,[4]; at 100.0 µM,97% (active)
same,growth inhibition,[5]; at 1.2 µM,26%
same,growth inhibition,[5]; at 3.7 µM,24%
same,growth inhibition,[5]; [16],66%
same,growth inhibition,[5]; at 11.0 µM,82% (active)
same,growth inhibition,[5]; at 33.0 µM,97% (active)
same,growth inhibition,[5]; [17],98% (active)
same,growth inhibition,[5]; at 50.0 µM,85.7% (active)
same,growth inhibition,[5]; at 100.0 µM,97% (active)
same,growth inhibition,[6]; at 1.2 µM,11%
same,growth inhibition,[6]; at 3.7 µM,22%
same,growth inhibition,[6]; [16],48%
same,growth inhibition,[6]; at 11.0 µM,70% (active)
same,growth inhibition,[6]; at 33.0 µM,95% (active)
same,growth inhibition,[6]; [17],98% (active)
same,growth inhibition,[6]; at 50.0 µM,87.8% (active)
same,growth inhibition,[6]; at 100.0 µM,96% (active)
same,growth inhibition,[7]; at 1.2 µM,4%
same,growth inhibition,[7]; at 3.7 µM,16%
same,growth inhibition,[7]; at 11.0 µM,78% (active)
same,growth inhibition,[7]; at 33.0 µM,94% (active)
same,growth inhibition,[7]; at 100.0 µM,96% (active)
same,growth inhibition,[8]; [16],83% (active)
same,growth inhibition,[8]; [17],98% (active)
same,growth inhibition,[8]; at 50.0 µM,87.3% (active)
same,growth inhibition,[9]; at 1.2 µM,-16%
same,growth inhibition,[9]; at 3.7 µM,-27%
same,growth inhibition,[9]; at 11.0 µM,15%
same,growth inhibition,[9]; at 33.0 µM,91% (active)
same,growth inhibition,[9]; at 100.0 µM,95% (active)
same,growth inhibition,[10]; [16],15%
same,growth inhibition,[10]; [17],97% (active)
same,growth inhibition,[10]; at 50.0 µM,81.8% (active)
same,growth inhibition,[11]; at 1.2 µM,7%
same,growth inhibition,[11]; at 3.7 µM,-3%
same,growth inhibition,[11]; [16],67%
same,growth inhibition,[11]; at 11.0 µM,50%
same,growth inhibition,[11]; at 33.0 µM,93% (active)
same,growth inhibition,[11]; [17],98% (active)
same,growth inhibition,[11]; at 50.0 µM,87.5% (active)
same,growth inhibition,[11]; at 100.0 µM,96% (active)
same,growth inhibition,[12]; at 1.2 µM,-51%
same,growth inhibition,[12]; at 3.7 µM,-35%
same,growth inhibition,[12]; at 11.0 µM,43%
same,growth inhibition,[12]; at 33.0 µM,92% (active)
same,growth inhibition,[12]; at 100.0 µM,96% (active)
same,growth inhibition,[13]; [16],84% (active)
same,growth inhibition,[13]; [17],96% (active)
same,growth inhibition,[13]; at 50.0 µM,89.5% (active)
same,growth inhibition,[14]; at 1.2 µM,3%
same,growth inhibition,[14]; at 3.7 µM,16%
same,growth inhibition,[14]; at 11.0 µM,82% (active)
same,growth inhibition,[14]; at 33.0 µM,95% (active)
same,growth inhibition,[14]; at 100.0 µM,96% (active)
CCC1(OC(=O)CN)C(=O)OCc2c1cc1n(c2=O)Cc2cc3ccccc3nc2-1 (stereo unspecified),growth inhibition,[1]; at 1.2 µM,93% (active)
same,growth inhibition,[1]; at 3.7 µM,95% (active)
same,growth inhibition,[1]; at 11.0 µM,96% (active)
same,growth inhibition,[1]; at 33.0 µM,97% (active)
same,growth inhibition,[1]; at 100.0 µM,97% (active)
same,growth inhibition,[2]; at 1.2 µM,-1%
same,growth inhibition,[2]; at 3.7 µM,4%
same,growth inhibition,[2]; at 11.0 µM,51%
same,growth inhibition,[2]; at 33.0 µM,88% (active)
same,growth inhibition,[2]; at 100.0 µM,94% (active)
same,growth inhibition,[3]; at 1.2 µM,45%
same,growth inhibition,[3]; at 3.7 µM,67%
same,growth inhibition,[3]; at 11.0 µM,85% (active)
same,growth inhibition,[3]; at 33.0 µM,92% (active)
same,growth inhibition,[3]; at 100.0 µM,93% (active)
same,growth inhibition,[4]; at 1.2 µM,20%
same,growth inhibition,[4]; at 3.7 µM,25%
same,growth inhibition,[4]; at 11.0 µM,50%
same,growth inhibition,[4]; at 33.0 µM,80% (active)
same,growth inhibition,[4]; at 100.0 µM,91% (active)
same,growth inhibition,[5]; at 1.2 µM,94% (active)
same,growth inhibition,[5]; at 3.7 µM,96% (active)
same,growth inhibition,[5]; [16],97% (active)
same,growth inhibition,[5]; at 11.0 µM,97% (active)
same,growth inhibition,[5]; at 33.0 µM,97% (active)
same,growth inhibition,[5]; [17],97% (active)
same,growth inhibition,[5]; at 50.0 µM,98% (active)
same,growth inhibition,[5]; at 100.0 µM,97% (active)
same,growth inhibition,[6]; at 1.2 µM,19%
same,growth inhibition,[6]; at 3.7 µM,82% (active)
same,growth inhibition,[6]; [16],84% (active)
same,growth inhibition,[6]; at 11.0 µM,96% (active)
same,growth inhibition,[6]; at 33.0 µM,97% (active)
same,growth inhibition,[6]; [17],95% (active)
same,growth inhibition,[6]; at 50.0 µM,99% (active)
same,growth inhibition,[6]; at 100.0 µM,98% (active)
same,growth inhibition,[7]; at 1.2 µM,4%
same,growth inhibition,[7]; at 3.7 µM,23%
same,growth inhibition,[7]; at 11.0 µM,76% (active)
same,growth inhibition,[7]; at 33.0 µM,93% (active)
same,growth inhibition,[7]; at 100.0 µM,96% (active)
same,growth inhibition,[8]; [16],62%
same,growth inhibition,[8]; [17],96% (active)
same,growth inhibition,[8]; at 50.0 µM,94% (active)
same,growth inhibition,[9]; at 1.2 µM,37%
same,growth inhibition,[9]; at 3.7 µM,37%
same,growth inhibition,[9]; at 11.0 µM,62%
same,growth inhibition,[9]; at 33.0 µM,80% (active)
same,growth inhibition,[9]; at 100.0 µM,88% (active)
same,growth inhibition,[10]; [16],49%
same,growth inhibition,[10]; [17],92% (active)
same,growth inhibition,[10]; at 50.0 µM,89.2% (active)
same,growth inhibition,[11]; at 1.2 µM,9%
same,growth inhibition,[11]; at 3.7 µM,13%
same,growth inhibition,[11]; [16],8%
same,growth inhibition,[11]; at 11.0 µM,44%
same,growth inhibition,[11]; at 33.0 µM,79% (active)
same,growth inhibition,[11]; [17],94% (active)
same,growth inhibition,[11]; at 50.0 µM,96.9% (active)
same,growth inhibition,[11]; at 100.0 µM,92% (active)
same,growth inhibition,[12]; at 1.2 µM,0%
same,growth inhibition,[12]; at 3.7 µM,4%
same,growth inhibition,[12]; at 11.0 µM,67%
same,growth inhibition,[12]; at 33.0 µM,90% (active)
same,growth inhibition,[12]; at 100.0 µM,95% (active)
same,growth inhibition,[15]; at 1.2 µM,3%
same,growth inhibition,[15]; at 3.7 µM,15%
same,growth inhibition,[15]; at 11.0 µM,70% (active)
same,growth inhibition,[15]; at 33.0 µM,93% (active)
same,growth inhibition,[15]; at 100.0 µM,96% (active)
same,growth inhibition,[13]; [16],42%
same,growth inhibition,[13]; [17],-13%
same,growth inhibition,[13]; at 50.0 µM,97.3% (active)
same,growth inhibition,[14]; at 1.2 µM,31%
same,growth inhibition,[14]; at 3.7 µM,33%
same,growth inhibition,[14]; at 11.0 µM,58%
same,growth inhibition,[14]; at 33.0 µM,80% (active)
same,growth inhibition,[14]; at 100.0 µM,89% (active)
